PubChem BioAssay (NCATS)
Records with an inconclusive call do not appear. Entries that show only a call come without a potency. Calls of active or inactive are those of the source. Calls come from the whole dose curve; as a rule, active = well fitted cell-killing curve with a large enough effect; inconclusive = small, poorly fitted or top-dose-only effect; inactive = flat fitted curve, though single readings scatter.

test: qHTS of pediatric cancer cell lines to identify multiple opportunities for drug repurposing: Primary screen for BT-37 cells (AID 1347094); conditions: BT-37 viability, CellTiter-Glo luminescence, 48 h; series mostly up to 57.3 µM
Description: Drug repurposing or repositioning has been offered as a strategy for drug development in oncology programs. This approach has special potential for childhood cancers and other rare or orphan diseases, where the expected return on new drug development has been a disincentive to pharmaceuticals. […] In this project we exploit the poly-pharmacology of drugs to discover new indications via phenotypic screening of a panel of 19 well-characterized cell lines derived from solid tumors seen in children and adolescents. The goal is to identify approved drugs with previously unrecognized anticancer properties that has the potential to reveal new mechanisms and biological processes involved in carcinogenesis or drug resistance. We employed a titration-based paradigm (quantitative high-throughput screening or qHTS), where all compounds were tested at multiple concentrations for their effect on cell viability. Concentration-response curves (CRCs) were derived directly from the primary screen, and both potency and efficacy values were used to identify compounds with robust bioactivity profiles. We screened the NIH Chemical Genomics Center (NCGC) Pharmaceutical Collection (NPC) and Mechanism Interrogation Plate (MIPE) small molecule collections of approved and investigational compounds against these cell lines; and measured metabolically active cells after 48 hours of compound treatment as a proxy for cell viability. […] Assay Submitter: Nathalia J. Martinez, National Center for Advancing Translational Sciences, National Institutes of Health, Rockville, MD, USA; email: natalia.martinez@nih.gov Shen, M et al. Quantitative high-throughput phenotypic screening of pediatric cancer cell lines identifies multiple opportunities for drug repurposing. Oncotarget 2017 Dec 19;9(4):4758-4772. PMID 29435139.
The cells were obtained from University of North Carolina (UNC), Pediatric Preclinical Testing Program (PPT), and Coriell Institute (CI). qHTS cell viability assay: Cells were assayed in growth media at a density of 500-1,000 cells/well. Five microliters of cells were dispensed into 1,536-well, white, solid-bottom, TC-treated plates (Greiner Bio One) using a multidrop dispenser and incubated at 37 degrees C, 5% CO2, under a humidified atmosphere for 5 hours. Twenty-three nanoliters of compounds and controls (neutral control DMSO or positive control bortezomib at final concentration of 2.3 µM) were subsequently transferred by Kalypsys pintool. For primary screens, the MIPE collection was tested at 11-point dilutions (final concentrations range from 0.78 nM to 46 µM) and the NPC collection at 8-point dilutions (final concentrations range from 0.59 nM to 46 µM). Compounds tested in follow-up screens were assayed at 11-point dilutions. Cells were incubated for 48 hours, followed by addition of 3 µL of CellTiter-Glo (Promega). After a 15 min incubation at room temperature, samples were analyzed for luminescence intensity using a ViewLux High-throughput CCD imager equipped with clear filters.
Potency is the fitted concentration of half-maximal effect.

| Structure (SMILES) | Potency | activity change, negative = cytotoxic |
| --- | --- | --- |
| C[C@@H]1C[C@H]2[C@@H]3C[C@H](F)C4=CC(=O)C=C[C@]4(C)[C@@]3(F)[C@@H](O)C[C@]2(C)[C@@]1(O)C(=O)CO | inactive |  |
| Oc1cn2c(n1)Nc1ccc(Cl)c(Cl)c1C2 | inactive |  |
| C/C(=C(\CCOP(=O)(O)O)SC(=O)c1ccccc1)N(C=O)Cc1cnc(C)nc1N |  | 17.3% [at 6.03 µM] (inactive) |
| CC(=O)Oc1ccc(C2(c3ccc(OC(C)=O)cc3)C(=O)Nc3ccccc32)cc1 | inactive |  |
| CCN(CC)C(C)CN1c2ccccc2Sc2ccccc21 (stereo not given) | inactive |  |
| Nc1ncnc2c1ncn2[C@@H]1O[C@H](CO)[C@@H](O)[C@H]1O | inactive |  |
| O=C(O)CC(O)C(=O)O (stereo not given) | inactive |  |
| CC1=C(C/C=C(\C)CCC[C@H](C)CCC[C@H](C)CCCC(C)C)C(=O)c2ccccc2C1=O | inactive |  |
| OC[C@H]1O[C@@H](O[C@@H]2[C@@H](CO)O[C@](O)(CO)[C@H]2O)[C@H](O)[C@@H](O)[C@H]1O | inactive |  |
| C[C@H]1O[C@H](O[C@H]2[C@H](O)[C@@H](O)[C@@H](O[C@H]3[C@H](O)[C@@H](O)[C@H](O)O[C@@H]3CO)O[C@@H]2CO)[C@H](O)[C@@H](O)[C@@H]1N[C@H]1C=C(CO)[C@@H](O)[C@H](O)[C@H]1O | inactive |  |
| CC(C)(C)C(=O)C(Oc1ccc(Cl)cc1)n1ccnc1 (stereo not given) | inactive |  |
| OCC(CO)N[C@H]1C[C@](O)(CO)[C@@H](O)[C@H](O)[C@H]1O | inactive |  |
| COc1ccc2[nH]c(S(=O)Cc3ncc(C)c(OC)c3C)nc2n1 (stereo not given) | inactive |  |
| NC(=O)NC(=O)Cc1ccccc1 | inactive |  |
| O=C1OC(OC(=O)c2cccnc2Nc2cccc(C(F)(F)F)c2)c2ccccc21 (stereo not given) | inactive |  |
| CC[N+](CC)(CC)CCOc1ccc(/C=C/c2ccccc2)cc1 | 15.5 µM (active) |  |
| CC1(C)Oc2ccc(C#N)cc2[C@@H](N2CCCC2=O)[C@@H]1O | inactive |  |
| CCOC(CN1CCN(CC(C)C(=O)c2ccccc2)CC1)c1ccccc1 (stereo not given) | inactive |  |
| COc1cc2[nH]c(=O)[nH]c(=O)c2cc1OC | inactive |  |
| CCC(=O)Nc1ccc(O)cc1 | inactive |  |

| Structure (SMILES) | Potency | activity change, negative = cytotoxic |
| --- | --- | --- |
| Oc1ccc(C(O)CNCCCCCCNCC(O)c2ccc(O)c(O)c2)cc1O (stereo not given) | inactive |  |
| O=C(O)[C@@H]1CSCN1 | inactive |  |
| O=C1NS(=O)(=O)c2ccccc21 | inactive |  |
| CC(=O)c1ccc2c(c1)N(CCCN(C)C)c1ccccc1S2 | inactive |  |
| N[C@H]1C(O)O[C@H](CO)[C@@H](O)[C@@H]1O (stereo not given in full) | inactive |  |
| C[C@](N)(Cc1ccc(O)cc1)C(=O)O |  | 0.899% [at 6.03 µM] (inactive) |
| O=c1[nH]cnc2c1ncn2[C@@H]1O[C@H](CO)[C@@H](O)[C@H]1O | inactive |  |
| O=C(O)c1ccccc1O | inactive |  |
| N[C@@H](CSCCCO)C(=O)O | inactive |  |
| Cn1cc[nH]c1=S | inactive |  |
| C=CCn1c(=O)n([C@@H]2O[C@H](CO)[C@@H](O)[C@H]2O)c2nc(N)[nH]c(=O)c21 | inactive |  |
| NC1CCN(c2cccc(Cl)n2)CC1 | inactive |  |
| O=C1N=C(O)CN1/N=C/c1ccc(-c2ccc([N+](=O)[O-])cc2)o1 | inactive |  |
| [O-][n+]1cccc(CO)c1 | inactive |  |
| NC(=O)c1ncn([C@@H]2O[C@H](CO)[C@@H](O)[C@H]2O)n1 | inactive |  |
| Nc1nc2c(ncn2CCC(CO)CO)c(=O)[nH]1 | inactive |  |
| COc1ccc2c(c1)C(=O)N(CCc1ccc(S(=O)(=O)NC(=O)NC3CCCCC3)cc1)C(=O)C2(C)C | inactive |  |
| CNC(=O)Oc1ccc2c(c1)[C@]1(C)CCN(C)[C@@H]1N2C | inactive |  |
| C[C@]12CC[C@@H]3c4ccc(O)cc4CC[C@H]3[C@@H]1CCC2=O | inactive |  |
| CCN(CC)C(=O)Nc1ccc(OCC(O)CNC(C)(C)C)c(C(C)=O)c1 (stereo not given) | inactive |  |
